Our source for the outcome and AC50 values is PubChem BioAssay (EPA / NIEHS).

Read-out in assay [1]: Tissue Factor, F3 (gene 2152)
The assay can be described thus: BSK_CASM3C_TissueFactor: BioMAP Diversity Plus: CASM3C Assay for Tissue Factor Biomarker Activity (AID 2283052).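 Further: cell surface tissue factor protein level read by ELISA.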 The settings on record: primary human coronary artery smooth muscle cells; actives raise or lower the signal.

Read-out in assay [2]: Interferon-gamma inducible Protein 10 (IP10), CXCL10 (gene 3627)
In words: BSK_hDFCGF_IP10: BioMAP Diversity Plus: hDFCGF Assay for Interferon-gamma inducible Protein 10 (IP10) Biomarker Activity (AID 2283053). The settings on record: primary human foreskin fibroblasts; actives raise or lower the signal. In a few lines:
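Human foreskin fibroblast primary cells (hDFCGF system) were dosed with chemical and assayed at 24 h; IP-10 measured by ELISA. Activity fitted bidirectionally relative to DMSO negative control as baseline.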

Read-out in assay [3]: Urokinase-type plasminogen activator receptor (uPAR), PLAUR (gene 5329)
The assay can be described thus: BSK_CASM3C_uPAR: BioMAP Diversity Plus: CASM3C Assay for Urokinase-type plasminogen activator receptor (uPAR) Biomarker Activity (AID 2283054).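 Further: cell-surface uPAR protein level quantified by ELISA.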 The settings on record: primary human coronary artery smooth muscle cells; actives raise or lower the signal.

Read-out in assay [4]: Vascular cell adhesion molecule 1 (VCAM1), VCAM1 (gene 7412)
In words: BSK_CASM3C_VCAM1: BioMAP Diversity Plus: CASM3C Assay for Vascular cell adhesion molecule 1 (VCAM1) Biomarker Activity (AID 2283055).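 Further: VCAM-1 protein level quantified by ELISA on the cells.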 The settings on record: primary human coronary artery smooth muscle cells; actives raise or lower the signal.

Read-out in assay [5]: Collagen III, COL3A1 (gene 1281)
The assay can be described thus: BSK_hDFCGF_CollagenIII: BioMAP Diversity Plus: hDFCGF Assay for Collagen III Biomarker Activity (AID 2283056). The settings on record: primary human foreskin fibroblasts; actives raise or lower the signal. In a few lines:
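ELISA read-out of collagen III from human skin fibroblast cultures sampled 24 h post-dosing. Values were derived by bidirectional fitting relative to the DMSO vehicle control.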

Read-out in assay [6]: Interleukin-8 (IL8), CXCL8 (gene 3576)
In words: BSK_hDFCGF_IL8: BioMAP Diversity Plus: hDFCGF Assay for Interleukin-8 (IL8) Biomarker Activity (AID 2283058). To be noted: primary human foreskin fibroblasts; actives raise or lower the signal. The gist of the method: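 Cells used are human skin primary fibroblasts. Chemical is added, cultures run 24 h, then IL-8 is quantified by ELISA, and gain or loss versus DMSO control is fitted in both directions.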

A short description of assay [7]: BSK_hDFCGF_Proliferation: Cell Proliferation Assessment in the BioMAP Diversity Plus: hDFCGF Assay (AID 2283059).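 Further: curves fitted for both rise and fall of signal versus DMSO baseline.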 The settings on record: primary human foreskin fibroblasts. The gist of the method: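 Sub-confluent human foreskin fibroblast cultures receive test chemical […]. Relative cell number is quantified by sulforhodamine B staining (0.1%, after 10% TCA fixation) at 560 nm, with bidirectional fitting referenced to DMSO.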

Read-out in assay [8]: Macrophage colony-stimulating factor (MCSF), CSF1 (gene 1435)
In words: BSK_hDFCGF_MCSF: BioMAP Diversity Plus: hDFCGF Assay for Macrophage colony-stimulating factor (MCSF) Biomarker Activity (AID 2283060). To be noted: primary human foreskin fibroblasts; actives raise or lower the signal. In a few lines:
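Primary human foreskin fibroblasts dosed with chemical; 24 h later, M-CSF quantified by ELISA; curves fitted in both directions vs DMSO negative control.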

Assay [9] is described as follows: BSK_hDFCGF_SRB: Viability Assessment in the BioMAP Diversity Plus: hDFCGF Assay (AID 2283061).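 Further: cells exposed to compound for 24 h before the read.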 The settings on record: primary human foreskin fibroblasts. The gist of the method:
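Readout is SRB absorbance at 560 nm, reflecting total protein in parallel cultures of human foreskin fibroblasts harvested 24 h after chemical dosing. Activity was fitted bidirectionally relative to DMSO.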

Read-out in assay [10]: Epidermal growth factor receptor (EGFR), EGFR (gene 1956)
The assay can be described thus: BSK_hDFCGF_EGFR: BioMAP Diversity Plus: hDFCGF Assay for Epidermal growth factor receptor (EGFR) Biomarker Activity (AID 2283057). To be noted: primary human foreskin fibroblasts; actives raise or lower the signal. In a few lines:
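Primary human foreskin fibroblasts were exposed to compound for 24 h, after which cell-surface EGFR was quantified by ELISA. Activity was fitted bidirectionally against the DMSO negative control as baseline.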

Active and inactive are the calls of the source. How the source made its calls: active means hit-call score of the fitted dose curve at least 0.9, where 1 is the maximum; inactive means score below 0.9.

The AC50 is the concentration giving half of the maximal activity seen. Consider `CC[C@H](C)C(=O)O[C@H]1C[C@@H](C)C=C2C=C[C@H](C)[C@H](CC[C@@H]3C[C@@H](O)CC(=O)O3)[C@H]21`, for which the outcome in assay [1], in assay [3] and in assay [4] was inactive. Moreover, the AC50 was 35.3 µM (active) in assay [2]; 29.8 µM (active) in assay [5]; 33.8 µM (active) in [6]; 13.5 µM (active) in assay [7]; 27.6 µM (active) in [8]; 32.2 µM (active) in assay [9].

As for `Cc1ccc(O)cc1`, the outcome in assay [1], in [2], in assay [4], in assay [5], in [10] and in assay [6] was inactive. The outcome in assay [7], in assay [8] and in [9] was inactive. Besides, the AC50 in [3] is 4.24 µM (active).

For `CCc1cc(SCc2sc(-c3ccc(C(F)(F)F)cc3)nc2CN2CCN(c3ccc(OC)cc3)CC2)ccc1OCC(=O)O`, in assay [1], the outcome was inactive. The concentration at half-maximal activity (AC50) in [2] was 2.18 µM (active); in assay [3], 15.3 µM (active); in assay [4], 33 µM (active); in assay [5], 3.97 µM (active); in [10], 1.94 µM (active); in assay [6], 5.15 µM (active). For the same compound, the AC50 in [7] was 1.68 µM (active); in assay [8], 3.28 µM (active); in assay [9] it was 2 µM (active).

Take `O=P(OC(CCl)CCl)(OC(CCl)CCl)OC(CCl)CCl`: the result in [1], in [2], in assay [3], in assay [4], in assay [10] and in [6] was inactive. Moreover, the result in assay [8] and in assay [9] was inactive. In addition, the concentration at half-maximal activity (AC50) in [5] was 12 µM (active); in assay [7], 16.2 µM (active).
